Screens: PubChem BioAssay, National Center for Advancing Translational Sciences (NCATS)
Lamin A splicing – qHTS Assay for Modulators of Lamin A Splicing. HeLa LMNA splicing GFP/RFP minigene ratio, 48 h. Potency, µM (series often up to 46.1 µM), for inactives: at the top dose ratio change, negative = inhibition, actives largely listed as inhibitors. hit rate 0.01% among 200,000. AID 1487, 2009; active = well fitted inhibition curve with a large enough effect in the signal ratio, with a control signal flat, not every such curve was filed as active; inconclusive = small, poorly fitted or top-dose-only effect, or effect the other way, or a change in a side signal; the % refers to the signal ratio
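S3 HeLa cells stably expressing lamin A-EGFP splicing minigene plus DsRed2, 600 cells/well, 48 h compound exposure at 37C. Laser-scanning cytometry; analysed as GFP (500-530 nm)/RFP (575-640 nm) total intensity ratio; 0.5% DMSO vehicle.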
HPGD block – qHTS Assay for Inhibitors of HPGD (15-Hydroxyprostaglandin Dehydrogenase); Potency, µM, inactives show at the top dose activity change, negative = inhibition, most hits filed as inhibitors; hit rate 4.3% among 150,000; purified HPGD, NADH fluorescence kinetic, PGE2 substrate; 15-hydroxyprostaglandin dehydrogenase [NAD(+)] (Homo sapiens), P15428
Target sequence (P15428 whole entry, looked up): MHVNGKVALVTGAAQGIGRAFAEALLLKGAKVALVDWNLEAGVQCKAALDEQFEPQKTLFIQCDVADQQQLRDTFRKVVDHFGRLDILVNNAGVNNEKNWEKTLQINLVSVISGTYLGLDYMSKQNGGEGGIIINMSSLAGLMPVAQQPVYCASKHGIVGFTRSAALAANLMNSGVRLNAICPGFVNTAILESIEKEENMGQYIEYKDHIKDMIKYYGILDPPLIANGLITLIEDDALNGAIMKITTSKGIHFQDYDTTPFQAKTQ
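20 nM HPGD preincubated 15 min at room temperature with compound in 50 mM Tris-HCl pH 8, 0.01% Tween 20. Started with 1 mM NAD+ and 30 uM prostaglandin E2; NADH fluorescence (360/450 nm) read 5 times over 30-s intervals, last minus first.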
IMPase Li inh – qHTS Assay for Identifying the Cell-Membrane Permeable IMPase Inhibitors: Potentiation with Lithium. CHO-M1 cells, IP1 TR-FRET (IP-One), carbachol + lithium. Potency, µM (series often up to 59.4 µM), without a hit: at the highest dose activity, negative = IMPase inhibition, most hits filed as inhibitors. hit rate 0.35% among 210,000. AID 1457, 2008; active = well fitted curve in the direction sought with a large enough effect; inconclusive = small, poorly fitted or top-dose-only effect, or another doubt; inactive = no such curve, though single readings can be large; an effect the other way counts as inactive or inconclusive;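 also: IP1 builds up when IMPase is blocked and the TR-FRET signal falls; plate controls were basal vehicle for no effect and high inhibitor control for full effect; nearly all actives have a fitted effect of over 50% in size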
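IP1 accumulation measured by competitive TR-FRET in lysed CHO-M1 cells after 30 min compound exposure at 37C, with a small lithium addition to potentiate weak responses. Hill-equation AC50 from ratio and donor-channel data.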
Luc counter – Counterscreen for Luciferase (Kinase-Glo TM) Inhibition. AID 1379, 2008. hit rate 0.28% among 200,000. Luciferin 4-monooxygenase (Photuris pensylvanica), Q27757. Kinase-Glo luciferase, ATP luminescence, 8 min. Potency, µM (doses to about 38.3 µM), inactives show at the top dose activity change, negative = inhibition, hits mostly inhibitors; active = well fitted curve in the direction sought with a large enough effect; inconclusive = small, poorly fitted or top-dose-only effect, or another doubt; inactive = no such curve, though single readings can be large; an effect the other way counts as inactive or inconclusive; also: nearly all actives have a fitted effect of over 60% in size
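Compound is pinned into ATP-containing buffer (10 uM ATP, imidazole pH 7.2, 7 mM MgCl2). Kinase-Glo luciferase reagent is then added. Light output is recorded following an 8-min room-temperature incubation.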
ALDH1A1 block – qHTS Assay for Inhibitors of Aldehyde Dehydrogenase 1 (ALDH1A1); Aldehyde dehydrogenase 1A1 (Homo sapiens), P00352; Purified ALDH1A1, NADH fluorescence, propionaldehyde substrate; Potency, µM (series often up to 75.3 µM), inactives show top-dose activity, negative = inhibition, actives largely listed as inhibitors; hit rate 7.3% among 220,000; AID 1030, 2008;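 also: plate controls were no enzyme wells and a reference inhibitor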
Target sequence (P00352 whole entry, looked up): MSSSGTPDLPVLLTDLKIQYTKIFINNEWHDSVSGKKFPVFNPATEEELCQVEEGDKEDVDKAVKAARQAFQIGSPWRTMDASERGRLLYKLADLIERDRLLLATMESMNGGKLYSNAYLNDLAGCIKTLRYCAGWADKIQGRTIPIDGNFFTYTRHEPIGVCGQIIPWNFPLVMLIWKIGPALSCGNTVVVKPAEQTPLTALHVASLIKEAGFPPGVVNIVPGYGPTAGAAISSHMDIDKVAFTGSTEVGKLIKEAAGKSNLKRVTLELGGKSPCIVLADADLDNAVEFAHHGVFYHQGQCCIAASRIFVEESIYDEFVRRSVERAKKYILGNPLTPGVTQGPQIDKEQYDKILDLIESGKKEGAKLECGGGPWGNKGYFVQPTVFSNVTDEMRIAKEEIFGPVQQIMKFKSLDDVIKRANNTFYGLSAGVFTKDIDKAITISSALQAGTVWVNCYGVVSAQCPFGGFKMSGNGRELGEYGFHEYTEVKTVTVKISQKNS
Numbers without * were called inactive; ? = inconclusive; · = not tested or not shown; [ ] = remark or other dose. Shown are actives, neighbours in structure and some others; about 9% of the full set was active somewhere. Unless noted, calls follow the shape of the dose curve; as a rule, active = well fitted inhibition curve with a large enough effect (not every such curve was filed as active); inconclusive = small, poorly fitted or top-dose-only effect, or another doubt; inactive = no such curve, though single readings can be large or run the other way. Unless noted, % is scaled to controls: 0 for no effect and ±100 for the full control effect; potency is read from the fitted curve at half-maximal effect.

SMILES | Lamin A splicing | HPGD block | IMPase Li inh | Luc counter | ALDH1A1 block
CC1=C2C(CCS2(=O)=O)CC2(C1)C(=O)OC(C)(C)OC2=O (stereo not drawn) | -2% | -3% | 3%[38.3 µM] | 3% | -4%
Cc1cccc(-n2c(CNC(=O)c3ccc(S(=O)(=O)N(C)C)cc3)nnc2SCC(=O)Nc2ccc(F)cc2)c1 | 2% | -13% | -9% | 1% | 0.45µM*
C=CCn1nnc2sc3c(c2c1=O)CCC(C)C3 (stereo not drawn) | 11% | -19% | 15%[38.3 µM] | -4% | 18µM*
COc1cc(C2CC(=O)c3cnc(N4CCN(Cc5ccccc5)CC4)nc3C2)cc(OC)c1OC (stereo not drawn) | -23% | ? | 11% | 5% | ?
O=c1c(=O)n(Cc2ccc(Cl)cc2)ccn1Cc1ccc(F)cc1 | -10%[46 µM] | · | · | · | ·
Cn1c(SCC(=O)N2CCCc3ccccc32)nnc1-c1ccccc1 | ? | -8% | -17%[38.3 µM] | -2% | 25µM*
N#Cc1c(NC(=O)CSc2ncnc3sccc23)oc(-c2ccco2)c1-c1ccco1 | -8% | ? | -16%[38.3 µM] | -6% | 10µM*
CC(C)(C)c1cc(Cc2ccccc2)[nH]n1 | 5% | 20µM* | 4%[38.3 µM] | 1% | 3%
N#CCCN(C(=O)CCl)c1cccc(Cl)c1 | · | · | -15% | -1% | 0.11µM*
Cc1cc(NC(=O)c2ccccc2Oc2ccccc2)no1 | ? | -13% | 5%[38.3 µM] | -2% | -3%
Cc1ccccc1-c1nc2scc(CCNS(=O)(=O)c3ccccc3)n2n1 | -2%[46 µM] | · | · | · | ·
O=C(CC(=O)c1cccc([N+](=O)[O-])c1)Nc1ccccc1Cl | · | · | -7% | 0% | 3.5µM*
CCOC(=O)c1cnc(-n2nc(C)cc2C)nc1Nc1ccc(N(C)C)cc1 | ? | -19% | 18% | -1% | 20µM*
O=C(c1ccc2snnc2c1)N1CCOCC1 | 1% | -7% | 4%[38.3 µM] | -1% | 3%
CCN1CCN(C(=O)NC(c2ccc(C)c(F)c2)C(Cl)Cl)CC1 (stereo not drawn) | -1%[46 µM] | · | 19% | -1% | ?
COC(=O)CCCCCN1C(=O)/C(=C\c2ccncc2)SC1=S | · | · | · | · | 25µM*
O=C(NCCc1ccccc1)C(=S)N1CCCCC1 | 20%[46 µM] | · | 4% | 0% | 10%
CCOC(=O)c1csc(NC(=O)CSc2nnnn2-c2ccc(OC)cc2)n1 | -6% | -3% | 6%[38.3 µM] | -7% | 5%
CCN(CC)CC(=O)n1c2c(c3ccccc31)CCCC2 | 9% | -10% | -10%[38.3 µM] | 2% | 32µM*
COc1ccccc1NC(CC(=O)c1ccccc1)C(=O)OCC(=O)c1ccc(F)cc1 (stereo not drawn) | -12% | -3% | 4% | 5% | 13µM*
CCn1c(C)cc(/C=C2\NC(=O)N(CC(=O)Nc3cccc(C)c3)C2=O)c1C | 5% | ? | -1%[38.3 µM] | -4% | ?
O=C(c1cccc(F)c1)N1CCC[C@@]2(CCN(c3ncccn3)C2)C1 | · | -18% | 5% | -2% | ?
Cc1ccc(C(=O)N/N=C2\CCSC2)cc1[N+](=O)[O-] | -9% | -7% | -2% | 1% | 13µM*
COCCN(C)Cc1cn(-c2ccc(F)cc2F)nc1-c1ccccc1C | · | · | 19% | -3% | 25µM*
COc1cccc(NC(=O)CSc2nnc(C)s2)c1 | 13% | -12% | 19%[38.3 µM] | 4% | 9%
SMILES | Lamin A splicing | HPGD block | IMPase Li inh | Luc counter | ALDH1A1 block
CC(C)C1Nc2ccc(C(=O)O)cc2C2C=CCC21 (stereo not drawn) | · | · | 10% | -7% | ?
O=c1[nH]nc(SCCS(=O)(=O)c2ccc(F)cc2)n1-c1ccc2c(c1)OCCO2 | · | · | · | · | 20µM*
COC(=O)[C@@H]1CC[C@H](C)[C@@H](c2ccc(C)cc2)N1C(=O)c1ccc(/C=N\O[C@@H](C)c2cc(-c3c(C)cc(C)cc3C)no2)cc1 | · | · | · | · | 8%[13.5 µM]
CN(C)c1ccc(NC(=O)c2cccc(N3C(=O)CCC3=O)c2)cc1 | ? | -12% | 35%[38.3 µM] | 4% | 19µM*
COc1ccc(NC(=O)COC(=O)Cc2ccccc2[N+](=O)[O-])cc1OC | · | · | 14% | 3% | 14µM*
COc1ccccc1-n1c(SCC(=O)NC2CCCC2)nc2cccnc21 | -1% | 14µM* | 19%[38.3 µM] | -2% | -3%
Cc1ccccc1C(=O)NC(=S)Nc1ccc(S(=O)(=O)N2CCOCC2)cc1 | -9% | -8% | 14% | 3% | ?
O=C(CP(=O)(c1ccccc1)c1ccccc1)N/N=C/c1cc(Br)cc(Br)c1O | ? | 0.14µM* | 0% | 2% | -2%
Cc1cc2nc(C3CCN(C(=S)NCCCOC(C)C)CC3)[nH]c2cc1C | 7%[46 µM] | · | 6% | -6% | -3%
CC(=O)Nc1ccc(S(=O)(=O)NCCNc2ccccc2[N+](=O)[O-])cc1 | · | · | -8% | 4% | 4.5µM*
CC(C)(C)C(=O)Nc1ccc(-c2nc3ccccc3s2)cc1 | 25%[46 µM] | · | · | · | ·
Cc1ccc(NC(=O)CSc2nc(=O)n(Cc3ccco3)c3c2CCC3)cc1F | -2%[46 µM] | · | · | · | ·
Cc1oc(-c2ccc3c(c2)OCCO3)cc1C(=O)NCC(=O)O | 1%[46 µM] | · | 15% | -2% | ?
CCN(CC)S(=O)(=O)c1ccc(N2CCOCC2)c(NC(=O)C2CCCC2)c1 | -4% | -16% | 7% | 0% | -7%
O=C1CCCC2=C1C1(O)C(=O)c3ccccc3C1(O)O2 (stereo not drawn) | 23% | -2% | 11%[38.3 µM] | 2% | 4µM*
COC(=O)c1sc(NC(=O)Cc2cccs2)nc1C | -6% | -8% | 21%[38.3 µM] | -3% | 13µM*
O=C(O)C1CCCCC1C(=O)Nc1ccccc1F (stereo not drawn) | 14% | -5% | 14%[38.3 µM] | 2% | 20µM*
CCOc1ccc(N2C(=O)CC(Sc3nccc(C)n3)C2=O)cc1 (stereo not drawn) | 10% | -5% | 5%[38.3 µM] | -1% | ?
COC(=O)c1ccc(CN2CCN(Cc3ccc(C(=O)OC)o3)CC2)o1 | 13% | -9% | -2%[38.3 µM] | -2% | 22µM*
COc1ccc(CNC(=O)CCCCCn2c(=O)[nH]c3ccccc3c2=O)cc1 | -10%[46 µM] | · | · | · | ·
CCOC(=O)c1cccc(NC(=O)NC2COc3ccccc3C2)c1 (stereo not drawn) | 3%[46 µM] | · | · | · | ·
Cc1cccc(NC(=S)NNC(=O)c2cc3c(s2)CCC(C)C3)c1C (stereo not drawn) | ? | -24% | -2% | 0% | 6.3µM*
Cc1ccc(C#N)c(SCC(=O)Nc2nccs2)n1 | · | · | 13µM* | 1% | 3%
C[C@@]12C=Cc3occc3C1CC[C@@]13C[C@@H](CCC12)[C@@](O)(CO)C3 (stereo partly drawn) | · | -5% | 16% | 4%[39.9 µM] | 1.4µM*
CCN1CCCC1CNC(=O)C1CCN(C(=O)c2cc3sccc3n2Cc2ccc(F)cc2)CC1 (stereo not drawn) | · | · | 11% | 0% | ?
Cc1ccc2c(c1)C(C)(C)[C@]1(C)NC(=O)CCN21 | 1% | -13% | 2%[38.3 µM] | 1% | 40µM*
CCC(C)NC(=O)C1CCC(=O)N(c2ccc3c(c2)OCO3)C1c1ccc(OC)cc1 (stereo not drawn) | -8% | -1% | 24%[38.3 µM] | -1% | 6.3µM*
